Results filed as inconclusive are left out. The source made the active and inactive calls. Unless noted, the call rests on the fitted dose curve; in most records, active means well fitted curve in the direction sought with a large enough effect; inconclusive means small, poorly fitted or top-dose-only effect, or another doubt; inactive means no such curve, though single readings can be large; an effect the other way counts as inactive or inconclusive.
What was measured:
[1] = Inducers of the Endoplasmic Reticulum Stress Response (ERSR) in human glioma: Validation (AID 504836); settings: human glioma cells, ER stress response reporter; series mostly up to 38.3 µM
Summary of the method: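 Stably transfected U87-MG glioma cells carrying a GRP78-based luciferase sensor; 16 h compound incubation. Luminescence end-point read 10 min after Bright-Glo addition at room temperature.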

[2] = qHTS for Inhibitors of the Functional Ribonucleoprotein Complex (vRNP) of Lassa (LASV) Arenavirus: LASV Primary Screen - GLuc reporter signal (AID 1347082; calls by dose curve; tested in HEK293 reporter line; further: nearly all actives have a fitted effect of over 60% in size); settings: LASV minigenome vRNP, Gaussia luciferase reporter; series mostly up to 57.5 µM
[3] = qHTS for Inhibitors of the Functional Ribonucleoprotein Complex (vRNP) of Lassa (LASV) Arenavirus: Viability assay - alamar blue signal for LASV Primary Screen (AID 1347083; calls by dose curve; tested in HEK293 reporter line; further: nearly all actives have a fitted effect of over 80% in size); settings: cell viability, alamar blue fluorescence (LASV minigenome counter-screen); series mostly up to 57.5 µM
[4] = qHTS for Inhibitors of the Functional Ribonucleoprotein Complex (vRNP) of Lymphocytic Choriomeningitis Arenaviruses (LCMV): Viability assay - alamar blue signal for LCMV Primary Screen (AID 1347085; calls by dose curve; tested in HEK293 reporter line; further: nearly all actives have a fitted effect of over 80% in size); settings: alamar blue viability counter-screen, LCMV vRNP screen cells; series mostly up to 57.5 µM
[5] = biological target: Nucleoprotein (Lymphocytic choriomeningitis virus (strain Armstrong)) (UniProt P09992); assay: qHTS for Inhibitors of the Functional Ribonucleoprotein Complex (vRNP) of Lymphocytic Choriomeningitis Arenaviruses (LCMV): LCMV Primary Screen - GLuc reporter signal (AID 1347086; calls by dose curve; further: nearly all actives have a fitted effect of over 70% in size); settings: LCMV minigenome vRNP cell assay, Gaussia luciferase reporter; series mostly up to 57.5 µM
Nucleoprotein (Lymphocytic choriomeningitis virus (strain Armstrong)), sequence (P09992 whole entry, looked up): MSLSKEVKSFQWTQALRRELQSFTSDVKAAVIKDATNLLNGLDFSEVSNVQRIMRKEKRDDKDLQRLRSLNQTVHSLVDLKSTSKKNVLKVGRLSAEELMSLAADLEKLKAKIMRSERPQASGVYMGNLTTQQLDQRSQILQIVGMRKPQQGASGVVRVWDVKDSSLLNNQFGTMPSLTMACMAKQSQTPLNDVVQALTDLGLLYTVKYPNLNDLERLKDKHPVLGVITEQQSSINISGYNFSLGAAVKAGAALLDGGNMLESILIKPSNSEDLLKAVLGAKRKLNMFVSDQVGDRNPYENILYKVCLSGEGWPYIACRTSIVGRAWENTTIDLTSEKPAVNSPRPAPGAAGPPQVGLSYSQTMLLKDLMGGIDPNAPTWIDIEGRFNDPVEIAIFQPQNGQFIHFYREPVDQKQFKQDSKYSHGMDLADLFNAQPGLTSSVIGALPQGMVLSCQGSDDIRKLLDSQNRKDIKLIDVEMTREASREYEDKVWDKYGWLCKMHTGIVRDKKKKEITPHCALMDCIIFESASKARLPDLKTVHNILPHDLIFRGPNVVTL

[6] = biological target: Alpha-galactosidase (Coffea arabica) (UniProt Q42656); assay: Counterscreen for Glucocerebrosidase Inhibitors: qHTS Assay for Coffee Bean alpha-Galactosidase at pH 4.5 (AID 957); settings: purified coffee bean alpha-galactosidase, fluorogenic substrate; series mostly up to 76.9 µM
Alpha-galactosidase (Coffea arabica), sequence (Q42656 whole entry, looked up): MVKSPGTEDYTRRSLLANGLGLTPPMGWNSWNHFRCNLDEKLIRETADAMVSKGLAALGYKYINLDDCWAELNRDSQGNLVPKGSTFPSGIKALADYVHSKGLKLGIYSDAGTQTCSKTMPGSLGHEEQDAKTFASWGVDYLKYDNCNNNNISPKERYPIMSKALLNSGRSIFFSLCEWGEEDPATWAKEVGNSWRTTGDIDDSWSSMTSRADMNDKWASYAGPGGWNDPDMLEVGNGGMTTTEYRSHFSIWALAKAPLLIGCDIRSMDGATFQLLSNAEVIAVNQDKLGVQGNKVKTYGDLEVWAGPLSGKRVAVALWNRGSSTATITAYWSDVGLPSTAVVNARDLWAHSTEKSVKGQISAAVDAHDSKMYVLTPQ
Summary of the method: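 Coffee bean alpha-galactosidase 2 nM, substrate 4-MU-alpha-Gal 80 uM, pH 4.5 citrate/Tween-20, 20 min RT. Cpd titration 0.7 nM–77 uM. Stop pH 10, fluorescence 365/440 nm; Hill-equation AC50.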

[7] = biological target: Alpha-galactosidase (Coffea arabica) (UniProt Q42656); assay: Counterscreen for Glucocerebrosidase Inhibitors: qHTS Assay for Coffee Bean alpha-Galactosidase at pH 5.9 (AID 998); settings: coffee bean alpha-galactosidase enzyme assay; series mostly up to 76.9 µM
Summary of the method: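 Green coffee bean enzyme (2 nM) with 4-methylumbelliferyl alpha-D-galactopyranoside (80 uM) in 50 mM citric acid, 0.005% Tween-20, pH 5.9, 20 min at room temperature; compounds 0.7 nM–77 uM. Stopped at pH 10, fluorescence Ex365/Em440; Hill-fit AC50.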

Measured: Potency

Cc1nn(-c2ccccc2)c(C)c1/C=N/N1CCN(Cc2ccccc2)CC1
not listed: [6] | [7]
inactive: all other assays above

CN1CCc2cc(NC(=O)Nc3cccnc3)ccc21
inactive: all assays above

CN1C2CCCC1CC(NC(=O)c1nn(C)c3ccccc13)C2 (configuration not stated)
not listed: [6] | [7]
inactive: all other assays above

O=c1cc(-c2ccccc2F)[nH]c2cc3c(cc12)OCO3
not listed: [6] | [7]
inactive: all other assays above

Source: PubChem BioAssay (NCATS)
